Bioassay records: PubChem BioAssay, National Center for Advancing Translational Sciences (NCATS)
Compounds with a hit are over-represented: about 9.5% of the library has one in this group of screens.
Pf growth 48h: P. falciparum growth inhibition at 48 hours (one generation) | P. falciparum luciferase growth in erythrocytes, 48 h | Potency, µM (top dose mostly 28.7 µM), actives largely listed as inhibitors | 5.9% of 310,000 active | AID 504832
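Luminescence readout; reporter = integrated firefly luciferase in P. falciparum. RBC culture at 2% hematocrit, 0.1% parasitemia final, 37 C/5% CO2; decreased signal taken as growth inhibition.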
RE007 growth inh: less growth of the S. pombe RE007 Vpr strain. S. pombe RE007 Vpr strain, BacTiter-Glo ATP luminescence, 24 h. Potency, µM (doses to about 92.2 µM), actives largely listed as inhibitors. 0.21% of 360,000 active. AID 651644; active = well fitted falling curve with a large enough effect; inconclusive = small, poorly fitted or top-dose-only effect; inactive = no such curve, though single readings can be large or run the other way; also: nearly all actives have a fitted effect of over 50% in size
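Fission yeast RE007 carrying one integrated HIV-1 vpr copy, seeded at OD 0.01 in PMG+AL medium with 23 nL pinned compound. Grown 24 h at 30 degrees; viability read by BacTiter-Glo luminescence after 5 min.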
SARS PLP yeast: inhibitors of SARS-CoV papain-like protease in yeast; S. cerevisiae expressing SARS-CoV PLpro, growth rescue; Potency, µM (highest dose often 32.9 µM), hits mostly activators; 0.19% of 330,000 active; calls by dose curve; also: nearly all actives have a fitted effect of over 55% in size
NS1 function inh: influenza NS1 inhibition; Potency, µM (series often up to 46.1 µM); 0.4% of 270,000 active; calls by dose curve; also: actives are rising curves; nearly all actives have a fitted effect of over 50% in size
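Recovery from NS1-induced slow growth read by OD600 in budding yeast switched to galactose assay medium (pH 6.0, -URA) at 1:100 dilution. Compound 23 nl per well; the matching strain lacking NS1 serves as control.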
Pf growth 96h: P. falciparum growth inhibition at 96 hours; P. falciparum luciferase reporter growth, 96 h; Potency, µM (top dose mostly 28.7 µM), hits mostly inhibitors; 6.9% of 320,000 active
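Readout is luminescence from an integrated firefly luciferase in P. falciparum. Red cells, 2% hematocrit and 0.05% parasitemia final, were cultured with compound through two parasite generations (96 hours) at 37 C, 5% CO2.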
Each line names hits and unclear results; the compound was inactive in the other large screens. Unless noted, calls follow the shape of the dose curve; as a rule, active = well fitted inhibition curve with a large enough effect; inconclusive = small, poorly fitted or top-dose-only effect, or another doubt; inactive = no such curve, though single readings can be large or run the other way.

CC(C)C[C@H]1CN=C(Nc2ccccc2)N1CCC1CCCCC1	Pf growth 96h 9.3µM
Cc1ccc(C(=O)N2CCN(c3ccccc3Cl)CC2)cc1[N+](=O)[O-]	Pf growth 48h inconclusive (no result: NS1 function inh)
CC1CCCN(C(=O)Cn2c(=O)oc3cc(S(=O)(=O)N4CCCCC4)ccc32)C1 (configuration not stated)	Pf growth 48h 1.31µM, Pf growth 96h inconclusive
COc1ccc(C(=O)NNC2=CC(=O)CC(C)(C)C2)cc1OC	Pf growth 96h inconclusive
COc1ccc(C(=O)Nc2ccc(N3CCN(C(=O)c4ccccc4C)CC3)cc2)cc1	Pf growth 48h inconclusive, Pf growth 96h inconclusive
CCn1cc(S(=O)(=O)Nc2ccc3c(c2)OCCO3)cn1	none
CC1(C)C[C@@H]1C(=O)N/C(=C\CCCCSC[C@H](N)C(=O)O)C(=O)O	none (no result: NS1 function inh)
Cc1cc2nc3c(=O)[nH]c(=O)nc-3n(CC(O)C(O)C(O)CO)c2cc1C (configuration not stated)	Pf growth 48h 13µM, Pf growth 96h 7.6µM (no result: RE007 growth inh, SARS PLP yeast, NS1 function inh)
CC1CCc2c(N3CCC(O)CC3)c(F)cc3c(=O)c(C(=O)O)cn1c23 (configuration not stated)	Pf growth 48h 14.7µM, Pf growth 96h 6.01µM (no result: SARS PLP yeast, NS1 function inh)
CCOC(=O)C1=C(C)N=C2SC(C)C(=O)N2C1c1ccc(OCC)c(OCC)c1 (configuration not stated)	Pf growth 48h 11.7µM
Cc1cc(NC(=O)C2CCCC2)n(-c2nc3ccccc3[nH]2)n1	Pf growth 48h 8.3µM, Pf growth 96h 10µM
CC(C)CCN(C(=O)c1ccccn1)c1c(N)n(Cc2ccccc2)c(=O)[nH]c1=O	none (no result: Pf growth 48h, NS1 function inh, Pf growth 96h)
C=CCN1CC(C(=O)N(CCCN(C)C)C(=O)NCC)CC2c3cccc4[nH]cc(c34)CC21 (configuration not stated)	Pf growth 48h 19µM, Pf growth 96h 11µM (no result: RE007 growth inh, SARS PLP yeast, NS1 function inh)
C[C@@]12C[C@H](O)C3[C@H](CCC4=CC(=O)CC[C@]43C)[C@H]1CC[C@@H]2c1csc(N)n1 (some centres not stated)	none (no result: Pf growth 48h, RE007 growth inh, SARS PLP yeast, Pf growth 96h)
COc1ccc([C@H]2C[C@H](n3cc(-c4ccc(F)cc4)nn3)[C@@H](O)CN2C(=O)C2CCCCC2)cc1	none (no result: Pf growth 48h, SARS PLP yeast, NS1 function inh, Pf growth 96h)
CC(CCc1ccccc1)NC(=O)c1ccccc1Cl (configuration not stated)	Pf growth 48h inconclusive, Pf growth 96h 9.3µM
CCOC(=O)[C@H]1[C@H]2COc3cc(OC)ccc3[C@@H]2N2C(=O)c3cc(OC)c(OC)cc3NC(=O)[C@@]12C	Pf growth 48h inconclusive, Pf growth 96h inconclusive (no result: NS1 function inh)
CCCC(=O)OC[C@@H](OC(=O)CCC)[C@@H](OC(=O)CCC)[C@H](Cn1c2nc(=O)[nH]c(=O)c-2nc2cc(C)c(C)cc21)OC(=O)CCC	Pf growth 48h inconclusive, Pf growth 96h 12µM (no result: RE007 growth inh, SARS PLP yeast, NS1 function inh)
CC(NC(=O)C1CCN(C(=O)Nc2ccccc2)CC1)c1ccc(Cl)cc1 (configuration not stated)	Pf growth 48h inconclusive (no result: NS1 function inh)
COC(=O)CCCC1=CC2=CC(=O)C(C)(OC(=O)c3cccs3)C(=O)C2=CN1c1ccc(OC)cc1 (configuration not stated)	Pf growth 48h 6.57µM, Pf growth 96h 13.1µM
O=C(Cn1c(=O)oc2cc(S(=O)(=O)N3CCCC3)ccc21)N1CCCC1	none (no result: Pf growth 48h)
COC(=O)C1=C2c3[nH]c4ccccc4c3CCN2C(=O)CC1	none (no result: Pf growth 48h, SARS PLP yeast, NS1 function inh, Pf growth 96h)
CC(=O)Oc1ccccc1C(=O)NC(C)CCc1ccccc1 (configuration not stated)	Pf growth 48h 15µM, Pf growth 96h inconclusive
COc1cccc(OC)c1C(=O)Nc1cc(C)nn1-c1nc2ccccc2[nH]1	Pf growth 48h 9.3µM, Pf growth 96h 7.4µM
N#Cc1c(-c2ccccc2)ccn(Cc2ccccc2Cl)c1=O	Pf growth 48h inconclusive, Pf growth 96h 14.7µM
CCCOc1ccc(C(=O)Nc2ccc(N3CCN(C(C)=O)CC3)cc2)cc1	Pf growth 48h inconclusive
CN(C)Cc1c[nH]c2ccccc12	Pf growth 48h inconclusive, Pf growth 96h 9.3µM (no result: NS1 function inh)
Cc1ccc(CNC(=O)c2oc3ccc(S(=O)(=O)N4CCOCC4)cc3c2C)cc1	Pf growth 48h inconclusive (no result: Pf growth 96h)
CCN(CC)CCCNC(=O)c1cc(-c2ccc(Cl)c(Cl)c2)on1	Pf growth 48h 10µM
O=[N+]([O-])c1ccc(N2CCCC2)cc1NC(c1ccccc1)c1ccccc1	Pf growth 48h inconclusive, Pf growth 96h inconclusive
CCOc1ccccc1NC(=O)C1CCCN(c2c(CC)c(C)nc3ncnn23)C1 (configuration not stated)	Pf growth 48h 10.4µM
CCOC(=O)C1CCCN(C(=O)c2[nH]c(C(F)(F)F)nc2-c2ccccc2)C1 (configuration not stated)	none (no result: Pf growth 48h, SARS PLP yeast, NS1 function inh, Pf growth 96h)
O=C(Cn1c(=O)oc2cc(S(=O)(=O)N3CCCC3)ccc21)N1CCN(c2ccccc2F)CC1	Pf growth 48h inconclusive, Pf growth 96h inconclusive
COc1ccc(NC(C)C(=O)N/N=C/c2ccc([N+](=O)[O-])s2)cc1 (configuration not stated)	Pf growth 48h inconclusive
O=C(CC1C(=O)NCCN1Cc1cccc(Oc2ccccc2)c1)NCCc1cnccn1 (configuration not stated)	Pf growth 96h inconclusive
Cc1ccc(NC(=O)C2(N(C(=O)Cn3nnnc3N)c3ccc(C)cc3)CCCCC2)cc1	Pf growth 96h 13µM
Cc1ccc(NC(=S)NC(C)CCc2ccccc2)cc1C (configuration not stated)	Pf growth 48h inconclusive, Pf growth 96h inconclusive
COc1nc(N)nc2c1ncn2[C@@H]1C[C@H](O)[C@@H](CO)O1	none (no result: Pf growth 48h, RE007 growth inh, SARS PLP yeast, Pf growth 96h)
CCOC(=O)N1CCN(c2nc(SC)nc3sc4c(c23)CC(C)(C)OC4)CC1	Pf growth 48h 3.7µM (no result: Pf growth 96h)
COC(=O)[C@@]1(Cc2ccc(F)cc2)[C@H]2c3cc(C(=O)N(C)C)n(Cc4ccc(OC(F)(F)F)cc4)c3C[C@H]2CN1C(=O)c1ccccc1	Pf growth 48h 1.9µM, NS1 function inh inconclusive, Pf growth 96h 2.3µM (no result: RE007 growth inh)
CN1C[C@H](CO)C[C@@H]2c3cccc4[nH]cc(c34)C[C@H]21	none
NC1CCN(c2nc3c(cc2F)c(=O)c(C(=O)O)cn3-c2ccc(F)cc2F)C1 (configuration not stated)	Pf growth 48h 3.79µM, Pf growth 96h 1.07µM (no result: SARS PLP yeast, NS1 function inh)
COc1ccc(C(=O)OCCN2CCN(C3=NS(=O)(=O)c4ccccc43)CC2)cc1OC	Pf growth 96h 8.28µM
Cn1c2c(c(=O)n(C)c1=O)C(C(F)(F)F)(C(F)(F)F)N=C(c1ccccc1Cl)N2	none (no result: Pf growth 96h)
COc1ccccc1CNCC(O)(c1ccc(Cl)cc1)c1ccc(Cl)cc1	Pf growth 48h 1.7µM, Pf growth 96h 1.7µM
CCN1C(=O)[C@H]2[C@@H](c3ccc(-c4cccc(Cl)c4)c(OC)c3)N[C@@](CC(C)C)(C(=O)OC)[C@H]2C1=O	Pf growth 48h 0.33µM, Pf growth 96h 0.23µM (no result: NS1 function inh)
CC(=O)N1CCN(c2ccc(OC[C@H]3CO[C@](Cn4ccnc4)(c4ccc(Cl)cc4Cl)O3)cc2)CC1	Pf growth 48h 5.86µM, Pf growth 96h 4.65µM
CN1C[C@H](C(=O)NC2(C)OC3(O)[C@@H]4CCCN4C(=O)[C@H](Cc4ccccc4)N3C2=O)CC2c3cccc4[nH]cc(c34)C[C@H]21 (some centres not stated)	none (no result: Pf growth 48h, SARS PLP yeast, NS1 function inh, Pf growth 96h)
O=C(COc1ccc(/C=N/NC(=O)c2cc3ccccc3o2)cc1Cl)Nc1ccccc1	Pf growth 48h 10µM, Pf growth 96h 7.4µM
C=C(C)[C@H]1Cc2c(ccc3c2O[C@@H]2COc4cc(OC)c(OC)cc4[C@@H]2C3=O)O1	Pf growth 48h inconclusive, NS1 function inh inconclusive, Pf growth 96h 6.7µM (no result: RE007 growth inh, SARS PLP yeast)
CCCCNC(=O)Cn1c(=O)oc2cc(S(=O)(=O)N3CC(C)CC(C)C3)ccc21 (configuration not stated)	Pf growth 96h 6.57µM (no result: Pf growth 48h)
O=C(CN1C(=O)C2CC=CCC2C1=O)Nc1nc2ccccc2[nH]1 (configuration not stated)	Pf growth 96h 19µM
